# Test results reported in the supplement of paper PMC8728848.
# This excerpt belongs to a sample that is enriched for the strongest signals.
# B1: AT5G17240(42) (Arabidopsis thaliana), Q6NQJ8 (protein)
# chain: MDLEHQTMETFLRWAAEIGISDSIDSSRFRDSCLGHSLSVSDFPDAGGRGLGAARELKKGELVLKVPRKALMTTESIIAKDLKLSDAVNLHNSLSSTQILSVCLLYEMSKEKKSFWYPYLFHIPRDYDLLATFGNFEKQALQVEDAVWATEKATAKCQSEWKEAGSLMKELELKPKFRSFQAWLWASATISSRTLHVPWDSAGCLCPVGDLFNYDAPGDYSNTPQGPESANNVEEAGLVVETHSERLTDGGFEEDVNAYCLYARRNYQLGEQVLLCYGTYTNLELLEHYGFMLEENSNDKVFIPLETSLFSLASSWPKDSLYIHQDGKLSFALISTLRLWLIPQSQRDKSVMRLVYAGSQISVKNEILVMKWMSEKCGSVLRDLPTSVTEDTVLLHNIDKLQDPELRLEQKETEAFGSEVRAFLDANCLWDVTVLSGKPIEFSRKTSRMLSKWRWSVQWRLSYKRTLADCISYCNEKMNNLLGTQDRLRDL
# Columns and labels:
# Experiment in all cases: glycan array binding signal (z-score within array); higher = stronger binding
# Conditions in all cases: glycan notation: IUPAC condensed, linker removed
# [1] = molecular target: Fuc(a1-2)Gal(b1-3)GalNAc(a1-3)[Fuc(a1-2)]Gal(b1-4)Glc
# Method in brief: (§1)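 Glycan array data were curated from 3228 arrays in the Consortium for Functional Glycomics database and kept only where the protein sequence was available. Glycan names were converted to IUPAC-condensed notation, and columns mapping to the same glycan were averaged. The binding signal is a within-array Z-score, averaged across arrays of the same protein sequence at different concentrations or buffers and across linkers. Negative Z-scores can be read as non-binding.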
# [2] = molecular target: Fuc(a1-2)Gal(b1-4)[Fuc(a1-3)]GlcNAc(b1-3)Gal(b1-4)[Fuc(a1-3)]GlcNAc
# Method in brief: as §1
# [3] = molecular target: Fuc(a1-2)Gal(b1-4)[Fuc(a1-3)]GlcNAc(b1-3)[Neu5Ac(a2-6)Gal(b1-4)GlcNAc(b1-6)]Gal(b1-4)Glc
# Method in brief: as §1
# [4] = molecular target: Fuc(a1-2)[Gal(a1-3)]Gal(b1-4)GlcNAc(b1-6)GalNAc
# Method in brief: as §1
# [5] = molecular target: Fuc(a1-2)[GalNAc(a1-3)]Gal(b1-3)GalNAc(a1-3)[Fuc(a1-2)]Gal(b1-4)GlcNAc
# Method in brief: as §1
# [6] = molecular target: Fuc(a1-2)[GalNAc(a1-3)]Gal(b1-4)[Fuc(a1-3)]GlcNAc(b1-3)GalNAc
# Method in brief: as §1
# [7] = molecular target: Fuc(a1-3)[Gal(b1-4)]GlcNAc(b1-2)Man(a1-3)[Fuc(a1-3)[Gal(b1-4)]GlcNAc(b1-2)Man(a1-6)]Man(b1-4)GlcNAc(b1-4)[Fuc(a1-6)]GlcNAc
# Method in brief: as §1
# Gal(a1-3)GalNAc = molecular target: Gal(a1-3)GalNAc
# Method in brief: as §1
# [8] = molecular target: Gal(a1-3)[Gal(a1-4)]Gal(b1-4)GlcNAc
# Method in brief: as §1
# Gal(a1-4)Gal(b1-4)Glc = molecular target: Gal(a1-4)Gal(b1-4)Glc
# Method in brief: as §1
# [9] = molecular target: Gal(b1-3)GalNAc(b1-4)Gal(b1-4)Glc
# Method in brief: as §1
# [10] = molecular target: Gal(b1-3)GlcNAc(a1-3)Gal(b1-4)GlcNAc
# Method in brief: as §1
# Gal(b1-4)Gal = molecular target: Gal(b1-4)Gal
# Method in brief: as §1
# [11] = molecular target: Gal(b1-4)GalNAc(a1-3)[Fuc(a1-2)]Gal(b1-4)GlcNAc
# Method in brief: as §1
# [12] = molecular target: Gal(b1-4)GlcNAc(b1-3)Gal(b1-4)GlcNAc(b1-3)Gal(b1-4)GlcNAc(b1-2)Man(a1-3)[Gal(b1-4)GlcNAc(b1-3)Gal(b1-4)GlcNAc(b1-3)Gal(b1-4)GlcNAc(b1-2)Man(a1-6)]Man(b1-4)GlcNAc(b1-4)[Fuc(a1-6)]GlcNAc
# Method in brief: as §1
# Gal(b1-6)Gal = molecular target: Gal(b1-6)Gal
# Method in brief: as §1
# Gal3S6S(b1-4)GlcNAc6S = molecular target: Gal3S6S(b1-4)GlcNAc6S
# Method in brief: as §1
# Gal6S(b1-4)Glc = molecular target: Gal6S(b1-4)Glc
# Method in brief: as §1
# [13] = molecular target: GalNAc(b1-3)Gal(a1-4)Gal(b1-4)GlcNAc
# Method in brief: as §1
# GalNAc(b1-4)GlcNAc = molecular target: GalNAc(b1-4)GlcNAc
# Method in brief: as §1
# GalNAc4S6S(b1-4)GlcNAc = molecular target: GalNAc4S6S(b1-4)GlcNAc
# Method in brief: as §1
# GalNAc6S(b1-4)GlcNAc = molecular target: GalNAc6S(b1-4)GlcNAc
# Method in brief: as §1
# GlcA(b1-3)Gal = molecular target: GlcA(b1-3)Gal
# Method in brief: as §1
# [14] = molecular target: GlcNAc(a1-4)Gal(b1-3)GlcNAc
# Method in brief: as §1
# [15] = molecular target: GlcNAc(a1-4)Gal(b1-4)GlcNAc(b1-3)Gal(b1-4)Glc
# Method in brief: as §1
# [16] = molecular target: GlcNAc(b1-2)Gal(b1-3)GalNAc
# Method in brief: as §1
# [17] = molecular target: GlcNAc(b1-2)[GlcNAc(b1-4)]Man(a1-3)[GlcNAc(b1-4)][GlcNAc(b1-2)Man(a1-6)]Man(b1-4)GlcNAc(b1-4)GlcNAc
# Method in brief: as §1
# [18] = molecular target: GlcNAc(b1-3)Gal(b1-4)GlcNAc(b1-2)[GlcNAc(b1-3)Gal(b1-4)GlcNAc(b1-6)]Man(a1-6)[GlcNAc(b1-3)Gal(b1-4)GlcNAc(b1-2)Man(a1-3)]Man(b1-4)GlcNAc(b1-4)GlcNAc
# Method in brief: as §1
# [19] = molecular target: GlcNAc(b1-3)Gal(b1-4)GlcNAc(b1-3)Gal(b1-4)GlcNAc(b1-2)[GlcNAc(b1-3)Gal(b1-4)GlcNAc(b1-3)Gal(b1-4)GlcNAc(b1-6)]Man(a1-6)[GlcNAc(b1-3)Gal(b1-4)GlcNAc(b1-3)Gal(b1-4)GlcNAc(b1-2)Man(a1-3)]Man(b1-4)GlcNAc(b1-4)[Fuc(a1-6)]GlcNAc
# Method in brief: as §1
# [20] = molecular target: GlcNAc(b1-3)Gal(b1-4)GlcNAc(b1-3)Gal(b1-4)GlcNAc(b1-3)Gal(b1-4)GlcNAc(b1-3)Gal(b1-4)GlcNAc(b1-2)[GlcNAc(b1-3)Gal(b1-4)GlcNAc(b1-3)Gal(b1-4)GlcNAc(b1-3)Gal(b1-4)GlcNAc(b1-3)Gal(b1-4)GlcNAc(b1-6)]Man(a1-6)[GlcNAc(b1-3)Gal(b1-4)GlcNAc(b1-3)Gal(b1-4)GlcNAc(b1-3)Gal(b1-4)GlcNAc(b1-3)Gal(b1-4)GlcNAc(b1-2)Man(a1-3)]Man(b1-4)GlcNAc(b1-4)[Fuc(a1-6)]GlcNAc
# Method in brief: as §1
# [21] = molecular target: GlcNAc(b1-6)Gal(b1-4)GlcNAc
# Method in brief: as §1
# [22] = molecular target: Kdn(a2-3)Gal(b1-4)[Fuc(a1-3)]GlcNAc
# Method in brief: as §1
# Kdn(a2-6)Gal(b1-4)GlcNAc = molecular target: Kdn(a2-6)Gal(b1-4)GlcNAc
# Method in brief: as §1
# [23] = molecular target: Man(a1-2)Man(a1-3)[Man(a1-6)]Man(a1-6)[Man(a1-2)Man(a1-3)]Man(b1-4)GlcNAc(b1-4)GlcNAc
# Method in brief: as §1
# [24] = molecular target: Man(a1-2)Man(a1-6)[Man(a1-3)]Man(a1-6)[Man(a1-2)Man(a1-2)Man(a1-3)]Man(b1-4)GlcNAc(b1-4)GlcNAc
# Method in brief: as §1
# Man(a1-6)Man = molecular target: Man(a1-6)Man
# Method in brief: as §1
# [25] = molecular target: Neu5Ac(a2-3)Gal(b1-3)GalNAc
# Method in brief: as §1
# [26] = molecular target: Neu5Ac(a2-3)Gal(b1-4)GlcNAc(b1-3)Gal(b1-4)GlcNAc(b1-3)Gal(b1-4)GlcNAc(b1-2)Man(a1-3)[Neu5Ac(a2-3)Gal(b1-4)GlcNAc(b1-3)Gal(b1-4)GlcNAc(b1-3)Gal(b1-4)GlcNAc(b1-2)Man(a1-6)]GalNAc
# Method in brief: as §1
# [27] = molecular target: Neu5Ac(a2-3)Gal(b1-4)GlcNAc(b1-6)[Gal(b1-3)]GalNAc
# Method in brief: as §1
# [28] = molecular target: Neu5Ac(a2-3)Gal(b1-4)GlcNAc(b1-6)[Neu5Ac(a2-3)Gal(b1-3)]GalNAc
# Method in brief: as §1
# Neu5Ac(a2-6)Gal = molecular target: Neu5Ac(a2-6)Gal
# Method in brief: as §1
# [29] = molecular target: Neu5Ac(a2-6)Gal(b1-4)GlcNAc(b1-2)Man(a1-3)[Gal(b1-4)GlcNAc(b1-2)Man(a1-6)]Man(b1-4)GlcNAc(b1-4)GlcNAc
# Method in brief: as §1
# [30] = molecular target: Neu5Ac(a2-6)Gal(b1-4)GlcNAc(b1-2)Man(a1-6)[Gal(b1-4)GlcNAc(b1-2)Man(a1-3)]Man(b1-4)GlcNAc(b1-4)GlcNAc
# Method in brief: as §1
# [31] = molecular target: Neu5Ac(a2-6)Gal(b1-4)GlcNAc(b1-3)GalNAc
# Method in brief: as §1
# [32] = molecular target: Neu5Gc(a2-3)Gal(b1-4)[Fuc(a1-3)]GlcNAc
# Method in brief: as §1
binder,measurement,setting,value
B1,glycan array binding signal (z-score),[1],0.123
same,glycan array binding signal (z-score),[2],0.458
same,glycan array binding signal (z-score),[3],-0.37
same,glycan array binding signal (z-score),[4],-0.375
same,glycan array binding signal (z-score),[5],-0.276
same,glycan array binding signal (z-score),[6],6.64
same,glycan array binding signal (z-score),[7],0.044
same,glycan array binding signal (z-score),Gal(a1-3)GalNAc,1.94
same,glycan array binding signal (z-score),[8],8.82
same,glycan array binding signal (z-score),Gal(a1-4)Gal(b1-4)Glc,4.63
same,glycan array binding signal (z-score),[9],1.23
same,glycan array binding signal (z-score),[10],-0.028
same,glycan array binding signal (z-score),Gal(b1-4)Gal,0.335
same,glycan array binding signal (z-score),[11],-0.444
same,glycan array binding signal (z-score),[12],-0.845
same,glycan array binding signal (z-score),Gal(b1-6)Gal,-0.362
same,glycan array binding signal (z-score),Gal3S6S(b1-4)GlcNAc6S,1.61
same,glycan array binding signal (z-score),Gal6S(b1-4)Glc,-0.21
same,glycan array binding signal (z-score),[13],3.08
same,glycan array binding signal (z-score),GalNAc(b1-4)GlcNAc,8.25
same,glycan array binding signal (z-score),GalNAc4S6S(b1-4)GlcNAc,1.39
same,glycan array binding signal (z-score),GalNAc6S(b1-4)GlcNAc,-0.134
same,glycan array binding signal (z-score),GlcA(b1-3)Gal,-0.785
same,glycan array binding signal (z-score),[14],-0.54
same,glycan array binding signal (z-score),[15],-0.607
same,glycan array binding signal (z-score),[16],-0.394
same,glycan array binding signal (z-score),[17],-0.434
same,glycan array binding signal (z-score),[18],2.56
same,glycan array binding signal (z-score),[19],1.12
same,glycan array binding signal (z-score),[20],1.33
same,glycan array binding signal (z-score),[21],1.88
same,glycan array binding signal (z-score),[22],-0.336
same,glycan array binding signal (z-score),Kdn(a2-6)Gal(b1-4)GlcNAc,-0.164
same,glycan array binding signal (z-score),[23],0.607
same,glycan array binding signal (z-score),[24],-0.172
same,glycan array binding signal (z-score),Man(a1-6)Man,0.232
same,glycan array binding signal (z-score),[25],-0.438
same,glycan array binding signal (z-score),[26],2.21
same,glycan array binding signal (z-score),[27],-0.303
same,glycan array binding signal (z-score),[28],-0.407
same,glycan array binding signal (z-score),Neu5Ac(a2-6)Gal,0.474
same,glycan array binding signal (z-score),[29],-0.171
same,glycan array binding signal (z-score),[30],-0.325
same,glycan array binding signal (z-score),[31],-0.543
same,glycan array binding signal (z-score),[32],-0.299
